Rows were chosen to be rich in hits. Some 9% of all compounds tested hit in one or more screens of this group.
IMPase cell inh: IMPase inhibition in cells | P97697 | CHO-M1 cells, IP1 accumulation, HTRF TR-FRET ratio | inhibition (IP1 accumulation), % at 46.1 µM | 120,000 tested, under 10 active; active = well fitted curve in the direction sought with a large enough effect in the signal ratio, not every such curve was filed as active; inconclusive = small, poorly fitted or top-dose-only effect, or a change in a side signal; inactive = no such curve, though single readings can be large or run the other way; the % refers to the signal ratio;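 also: cells stimulated with carbachol in lithium chloride buffer; higher means more IMPase inhibition seen as more IP1 and lower FRET ratio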
Target sequence (P97697 whole entry, looked up): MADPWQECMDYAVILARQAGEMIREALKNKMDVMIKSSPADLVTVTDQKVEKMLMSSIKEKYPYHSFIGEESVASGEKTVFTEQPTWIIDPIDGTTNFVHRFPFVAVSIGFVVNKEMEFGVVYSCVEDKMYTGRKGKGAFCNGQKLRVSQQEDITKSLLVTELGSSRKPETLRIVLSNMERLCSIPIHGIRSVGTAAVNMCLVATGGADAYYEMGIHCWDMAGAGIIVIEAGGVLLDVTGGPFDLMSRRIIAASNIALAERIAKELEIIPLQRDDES
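Carbachol-driven Gq signalling in CHO-M1 cells (2000/well) generates IP1. Compounds that block IMPase raise IP1 and so reduce the FRET signal from Eu-anti-IP1 and d2-IP1 after a 10 min room-temperature lysis.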
ALDH1A1 inh: blocks purified human ALDH1A1 activity | Potency, µM (highest dose often 75.3 µM), usual class: inhibitors | Purified ALDH1A1, NADH fluorescence, propionaldehyde substrate | P00352 | hit rate 7.3% among 220,000
HPGD inh: inhibitors of human 15-hydroxyprostaglandin dehydrogenase (HPGD); hit rate 4.3% among 150,000; purified HPGD, NADH fluorescence kinetic, PGE2 substrate; Potency, µM, actives largely listed as inhibitors; P15428
Target sequence (P15428 whole entry, looked up): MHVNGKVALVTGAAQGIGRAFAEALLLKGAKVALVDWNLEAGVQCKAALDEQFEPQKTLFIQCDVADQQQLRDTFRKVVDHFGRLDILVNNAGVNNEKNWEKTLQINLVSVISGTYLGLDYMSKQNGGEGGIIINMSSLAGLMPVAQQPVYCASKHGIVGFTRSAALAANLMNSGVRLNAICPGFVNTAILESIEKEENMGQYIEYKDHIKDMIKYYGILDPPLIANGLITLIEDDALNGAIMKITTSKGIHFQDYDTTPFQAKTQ
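20 nM HPGD preincubated 15 min at room temperature with compound in 50 mM Tris-HCl pH 8, 0.01% Tween 20. Started with 1 mM NAD+ and 30 uM prostaglandin E2; NADH fluorescence (360/450 nm) read 5 times over 30-s intervals, last minus first.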
Each line names hits and unclear results; the compound was inactive in the other large screens. Unless noted, calls follow the shape of the dose curve; as a rule, active = well fitted inhibition curve with a large enough effect (not every such curve was filed as active); inconclusive = small, poorly fitted or top-dose-only effect, or another doubt; inactive = no such curve, though single readings can be large or run the other way.

COc1ccccc1NC(CC(=O)c1ccccc1)C(=O)OCC(=O)c1ccc(C)c(C)c1 (stereo unspecified)	ALDH1A1 inh 7.1µM
O=C(NCc1ccccn1)C1CCCN(Cc2cnn(-c3ccccc3)c2-n2cccc2)C1 (stereo unspecified)	none
CCCCCCCC#Cc1ccccc1C(NC(=O)OC)C(C(=O)OC)C(=O)OC (stereo unspecified)	none (no result: IMPase cell inh, HPGD inh)
CC(Oc1ccc(Cl)cc1Cl)C(=O)NCCN1CCOCC1 (stereo unspecified)	none
CCOc1ccc(NC(=S)N(CCN2CCOCC2)Cc2ccc3c(c2)CCCN3CC)cc1	ALDH1A1 inh 12.6µM (no result: IMPase cell inh, HPGD inh)
COc1ccc(C(C)=O)cc1CSc1nc2cc(C(=O)O)ccc2c(=O)n1Cc1ccccc1	ALDH1A1 inh 20µM, HPGD inh inconclusive (no result: IMPase cell inh)
O=C(Nc1ccccc1N1CCOCC1)c1cc(-c2ccncc2)nc2ccccc12	none (no result: IMPase cell inh, HPGD inh)
Cc1ccc2nc(NC(=O)COC(=O)CSc3nc(C)cc(C)n3)sc2c1	ALDH1A1 inh 13µM, HPGD inh inconclusive
CC1(C)[C@@H](O)CC[C@]2(C)C3C(=O)C=C4C5C[C@@](C)(C(=O)O)CC[C@]5(C)CC[C@@]4(C)[C@]3(C)CC[C@@H]12 (stereo partly specified)	none
O=C(CSc1ncn(-c2ccccc2)n1)NCc1ccccc1	IMPase cell inh inconclusive
O=C(NCc1ccccc1)c1ccc(OC2CSC2)cc1	none
Clc1ccccc1-c1nc2ccccc2c2nc3ccccc3n12	HPGD inh inconclusive
CCOc1ccc(N2C(=O)C3C4C=CC(CC4)C3C2=O)c([N+](=O)[O-])c1 (stereo unspecified)	ALDH1A1 inh 28µM
Brc1ccc(OCCOCCN2CCOCC2)cc1	none
Cc1cccc(C(=O)NC(=S)Nc2ccc(S(=O)(=O)N3CCN(C)CC3)cc2)c1	ALDH1A1 inh inconclusive
COCCNC(=O)CN(C(=O)Cn1nnc2ccccc21)c1cc(C)cc(C)c1	none (no result: IMPase cell inh, HPGD inh)
O=C(CSc1nnc(-c2ccccc2)c(-c2ccccc2)n1)NCc1ccco1	none (no result: IMPase cell inh)
COc1cc(C2=NOC(C(=O)NCc3ccc(F)cc3)C2)cc(OC)c1OC (stereo unspecified)	ALDH1A1 inh 32µM
CCN(CCn1cccn1)Cc1ccccc1OCC(O)CN1CCc2ccccc2C1 (stereo unspecified)	none (no result: IMPase cell inh, HPGD inh)
C=CCn1c(SCC(=O)N2CCOCC2)nc(O)cc1=O	none
COc1ccc2[nH]c(=O)c(CN(Cc3ccco3)C(c3nnnn3Cc3ccccc3)C(C)C)cc2c1 (stereo unspecified)	ALDH1A1 inh inconclusive, HPGD inh inconclusive
O=c1/c(=C/c2ccccn2)sc2nc3ccccc3n12	IMPase cell inh inconclusive
CCN(c1ccccc1)S(=O)(=O)c1cc(C(=O)Nc2ccccc2Cl)ccc1F	none
CCOC(=O)c1cc2sccc2n1CC(=O)C(C)(C)C	none (no result: IMPase cell inh, HPGD inh)
CNC(=O)CS(=O)(=O)CC(=O)Nc1cc(OC(C)C)c(Cl)cc1Cl	none (no result: IMPase cell inh, HPGD inh)
CCOC(=O)c1c(NC(=O)CSc2nnc(Cc3ccccc3)o2)sc(C)c1C	ALDH1A1 inh 16µM
O=C(COc1ccc(Br)cc1CNCCCN1CCOCC1)Nc1ccccc1	none (no result: IMPase cell inh)
Cc1ccccc1C1CC(=O)Oc2ccc(O)cc21 (stereo unspecified)	ALDH1A1 inh 20µM, HPGD inh 28.2µM (no result: IMPase cell inh)
C[C@@H](C(=O)Cc1ccc2ccccc2c1)[C@@H]1C[C@@]1(C)[C@@H](NP(=O)(c1ccccc1)c1ccccc1)c1ccccc1	none (no result: IMPase cell inh)
NC(N)=NN=C1CCCCCCCCCCC1	none (no result: IMPase cell inh, HPGD inh)
Cc1cc(O)c(C(C)C)cc1NS(=O)(=O)c1ccccc1	ALDH1A1 inh 14.1µM
O=C(/C=C/c1cccc([N+](=O)[O-])c1)n1cnc2ccccc21	none (no result: IMPase cell inh, HPGD inh)
O=c1nc(/C=C/c2ccc(-c3ccc(F)cc3)o2)cc(C(F)(F)F)[nH]1	HPGD inh inconclusive
O=C(NNC(=S)Nc1ccccc1)c1cccs1	none (no result: IMPase cell inh)
O=C(c1nn(Cc2ccccc2)c(=O)c2ccccc12)N1CCc2ccccc2C1	ALDH1A1 inh 0.89µM
COc1ccc(CCN(C)CCCN2CC(c3ccccc3)CC2=O)cc1OC (stereo unspecified)	none (no result: IMPase cell inh, HPGD inh)
COc1ccc(-c2nnn(CC(=O)N(CCCN3CCOCC3)C(C(=O)NC3CCCC3)c3ccco3)n2)cc1 (stereo unspecified)	none (no result: IMPase cell inh, HPGD inh)
Cc1cc(/C=C2/NC(=O)N(Cc3ccccc3F)C2=O)c(C)n1C(C)C	ALDH1A1 inh 2µM (no result: IMPase cell inh)
CC(C)C(=O)NNC(=O)CSc1nnnn1C(C)C	none (no result: IMPase cell inh, HPGD inh)
COc1ccc(NC(=O)/C(C#N)=C\c2cc(C)n(-c3ccc(Oc4ccc([N+](=O)[O-])cn4)cc3)c2C)cc1	HPGD inh 28.2µM
Cc1sc(NC(=O)CSc2nnc(-c3ccc(F)cc3)o2)c(C#N)c1C	none
COC(=O)/C=c1/sc2nc3ccccc3n2c1=O	ALDH1A1 inh 10µM, HPGD inh 7.9µM
Cc1ccc(C(=O)NC(=S)Nc2ccc(S(=O)(=O)N3CCN(C)CC3)cc2)cc1	ALDH1A1 inh inconclusive
O=C(CC(Nc1ccccc1)c1ccc(F)cc1)c1ccccc1 (stereo unspecified)	none
CCCCOc1ccc(C(=O)NNC(=S)NC(=O)CC)cc1	none (no result: IMPase cell inh)
c1ccc(OCc2nn3c(Cn4cnc5ccccc54)nnc3s2)cc1	ALDH1A1 inh 18.9µM, HPGD inh 11.2µM
CC12CC[C@@H]3c4ccc(OS(=O)(=O)O)cc4CC[C@H]3C1CCC2=O (stereo partly specified)	none
COc1ccc(C(=O)NNC(=O)CNC(=O)C2CCCCC2)cc1	none (no result: IMPase cell inh, HPGD inh)
CCOc1ccc(NC(=O)CCC(=O)c2ccc(-c3ccccc3)cc2)cc1	none (no result: IMPase cell inh)
CCN(CC)CC(=O)Nc1ccc2c(c1)Nc1ccccc1CC2	ALDH1A1 inh 20µM
O=C(CC1SC2=NCCN2C1=O)Nc1ccc(Br)cc1 (stereo unspecified)	none (no result: IMPase cell inh)
O=C(CSc1nc2[nH]ncc2c(=O)n1-c1ccccc1Cl)N1CCCC1	ALDH1A1 inh 32µM (no result: IMPase cell inh, HPGD inh)
Cc1ccc2nc(/C(C#N)=C/c3ccc(-c4cccc([N+](=O)[O-])c4)o3)[nH]c2c1	ALDH1A1 inh inconclusive, HPGD inh 25µM (no result: IMPase cell inh)
O=C(Cc1ccccc1)n1nc(-c2ccco2)nc1SCc1ccccc1	ALDH1A1 inh inconclusive, HPGD inh 4.5µM
CCOc1ccc(Nc2cc(C)c(C#N)c3nc4ccccc4n23)cc1	none (no result: ALDH1A1 inh, HPGD inh)
CC(C)C(C)NC(=O)CSc1nc2scc(-c3ccco3)c2c(=O)n1-c1ccccc1 (stereo unspecified)	ALDH1A1 inh 7.9µM, HPGD inh inconclusive
Nc1c(NCc2ccccc2)c2ccccc2oc1=O	ALDH1A1 inh 22.4µM, HPGD inh inconclusive
COc1cc([N+](=O)[O-])cc(/C=N/N(CCC#N)C(C)=O)c1O	ALDH1A1 inh 10µM (no result: IMPase cell inh, HPGD inh)
O=C1N2CCSC2=NC1(NS(=O)(=O)c1ccccc1)C(F)(F)F (stereo unspecified)	none
CC(=O)N(\C=C/C=C/C=C1\Sc2ccccc2C1=O)c1ccccc1	ALDH1A1 inh 18µM (no result: IMPase cell inh, HPGD inh)
CN(C)CCCNCCCN	none (no result: IMPase cell inh)
CC(=O)Nc1sc(C)c(C)c1C(=O)OCC(=O)N(CC(C)C)C1CCS(=O)(=O)C1 (stereo unspecified)	none
CCOc1ccc(C2CC(=O)n3nc(-c4ccc(C)cc4)nc3S2)cc1OC (stereo unspecified)	none (no result: ALDH1A1 inh, HPGD inh)
CCCCCn1c(=S)[nH]c2cc(C(=O)N3CCCC3)ccc2c1=O	none (no result: IMPase cell inh, HPGD inh)
COC(=O)NC(C)N1C(=O)C2C3C=CC(C3)C2C1=O (stereo unspecified)	none (no result: IMPase cell inh, HPGD inh)
O=C(O)/C=C/c1ccc(S(=O)(=O)Nc2ccc(C(=O)NCC(=O)O)cc2)cc1	none (no result: IMPase cell inh, HPGD inh)
